About 79,000 compounds went through this panel and 15% of them were active in at least one assay; those are over-represented in the sample as a whole. Calls of active or inactive are those of the source. No stated cut-off is given here; in the data, active means growth inhibition above about 70%; inactive means the rest.
Experiments:
[1] = NCI Yeast Anticancer Drug Screen. Data for the wt1 strain (AID 149);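 further: 0% = growth of vehicle-treated wt1 cultures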; settings: S. cerevisiae wt1 strain (SPY 50644) growth inhibition, stronger effect = higher value
Procedure, shortened: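 Readout: yeast growth inhibition, normalised to vehicle controls, in the wt1 strain exposed to test compounds.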

[2] = NCI Yeast Anticancer Drug Screen. Data for the rad50EPP+ strain (AID 151);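 further: 0% = growth of vehicle-treated control cultures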; settings: S. cerevisiae rad50 mutant strain, stronger effect = higher value
Procedure, shortened: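 In this screen, rad50EPP+ yeast were exposed to compounds. Growth inhibition was scored against vehicle-treated controls.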

[3] = NCI Yeast Anticancer Drug Screen. Data for the mgt1 strain (AID 153); settings: S. cerevisiae mgt1 mutant growth inhibition, stronger effect = higher value
Procedure, shortened: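 mgt1 strain exposed; growth vs vehicle control recorded as inhibition.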

[4] = NCI Yeast Anticancer Drug Screen. Data for the rad50 strain (AID 155);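 further: 0% = growth of vehicle-only cultures of the same strain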; settings: S. cerevisiae rad50 strain growth inhibition, stronger effect = higher value
Procedure, shortened: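 Compounds were tested on a yeast strain with an engineered DNA damage repair alteration; the reported value is growth inhibition normalised to vehicle treatment.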

[5] = NCI Yeast Anticancer Drug Screen. Data for the mec2-1 strain (AID 157); settings: S. cerevisiae mec2-1 strain, stronger effect = higher value
Procedure, shortened: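 Vehicle-treated cultures served as reference for growth inhibition of compound-exposed mec2-1 yeast.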

[6] = NCI Yeast Anticancer Drug Screen. Data for the rad14 strain (AID 159);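 further: 0% = growth of vehicle-treated control cultures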; settings: S. cerevisiae rad14 strain growth inhibition, stronger effect = higher value
Procedure, shortened: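 Compound-treated yeast with a defined DNA-repair lesion; growth inhibition normalised to vehicle-treated cultures.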

[7] = NCI Yeast Anticancer Drug Screen. Data for the sgs1 mgt1 strain (AID 161);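 further: 0% = growth of cultures given vehicle only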; settings: S. cerevisiae sgs1 mgt1 strain, stronger effect = higher value
Procedure, shortened: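 Mutant yeast exposed to compound; growth scored against vehicle-only wells.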

[8] = NCI Yeast Anticancer Drug Screen. Data for the CLN2oe strain (AID 163);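 further: 0% = growth of vehicle-only control cultures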; settings: S. cerevisiae CLN2oe strain, stronger effect = higher value
Procedure, shortened: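 Inhibition relative to vehicle-treated yeast is reported. Cells: strain with genetic alteration in cell-cycle control, grown with compound.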

[9] = NCI Yeast Anticancer Drug Screen. Data for the cln2 rad14 strain (AID 165);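 further: 0% = growth equal to vehicle treated cultures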; settings: S. cerevisiae cln2 rad14 strain, stronger effect = higher value
Procedure, shortened: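 Each compound was tested on cln2 rad14 yeast. Inhibition of growth was calculated against vehicle-exposed controls.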

[10] = NCI Yeast Anticancer Drug Screen. Data for the bub3 strain (AID 167); settings: S. cerevisiae bub3 mutant strain, stronger effect = higher value
Procedure, shortened: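 Growth of a checkpoint-deficient yeast mutant is measured after compound exposure. Values represent inhibition relative to vehicle.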

[11] = NCI Yeast Anticancer Drug Screen. Data for the wt2 strain (AID 169);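 further: 0% = growth of vehicle-treated yeast cultures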; settings: S. cerevisiae wt2 strain growth inhibition, stronger effect = higher value
Procedure, shortened: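 Inhibition of yeast growth was determined after compound treatment, normalised to controls receiving only vehicle.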

[12] = NCI Yeast Anticancer Drug Screen. Data for the sgs1 strain (AID 173);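 further: 0% = growth of vehicle-only control cultures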; settings: S. cerevisiae sgs1 mutant, stronger effect = higher value
Procedure, shortened: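 Screen format: yeast with repair or checkpoint alterations, compound exposure, growth read relative to vehicle.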

[13] = NCI Yeast Anticancer Drug Screen. Data for the mlh1 rad18 strain (AID 175); settings: S. cerevisiae mlh1 rad18 strain growth inhibition, stronger effect = higher value
Procedure, shortened: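 Vehicle-treated cultures served as the reference for growth inhibition in a yeast strain carrying DNA damage repair alterations exposed to each compound.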

[14] = NCI Yeast Anticancer Drug Screen. Data for the rad18 strain (AID 177); settings: S. cerevisiae rad18 mutant growth inhibition, stronger effect = higher value
Procedure, shortened: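 Test articles were incubated with altered yeast defective in DNA damage repair. Results are given as inhibition of growth versus vehicle.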

[15] = NCI Yeast Anticancer Drug Screen. Data for the rad52 strain (AID 147);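 further: 0% = growth of vehicle-treated control cultures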; settings: S. cerevisiae rad52 mutant growth inhibition, stronger effect = higher value
Procedure, shortened: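 Vehicle-treated cultures served as the reference for growth inhibition of compound-exposed yeast bearing a DNA repair mutation.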

[16] = at 5.0 µM (retest, dose inferred, filed as 0.5)
[17] = at 50.0 µM (retest, dose inferred, filed as 5.0)

Measured: growth inhibition

COC(=O)c1c(C)ccc2c(O)c3c(cc12)C(=O)c1c2c(cc(O)c1C3=O)C1(C)OC(C)(O2)C(O)C(N(C)C)C1O (stereo not drawn)
inactive: [1]; at 1.2 µM 5% | [1]; at 3.7 µM 1% | [1]; at 11.0 µM 22% | [2]; at 1.2 µM -2% | [2]; at 3.7 µM 17% | [2]; at 11.0 µM 51% | [2]; at 100.0 µM 67% | [3]; at 1.2 µM 0% | [3]; at 3.7 µM 10% | [3]; at 11.0 µM 23% | [4]; at 1.2 µM 4% | [4]; at 3.7 µM 35% | [4]; [16] 10% | [5]; at 1.2 µM -3% | [5]; at 3.7 µM 3% | [5]; [16] 6% | [6]; at 1.2 µM 0% | [6]; at 3.7 µM 18% | [7]; [16] -11% | [8]; at 1.2 µM -7% | [8]; at 3.7 µM 0% | [8]; at 11.0 µM 39% | [9]; [16] 39% | [10]; at 1.2 µM -4% | [10]; at 3.7 µM -2% | [10]; [16] -19% | [10]; at 11.0 µM 64% | [11]; at 1.2 µM -1% | [11]; at 3.7 µM 4% | [11]; at 11.0 µM 39% | [12]; at 1.2 µM 0% | [12]; at 3.7 µM 7% | [12]; at 11.0 µM 44% | [13]; [16] 1% | [14]; at 1.2 µM 1% | [14]; at 3.7 µM 25%
active: [1]; at 33.0 µM 79% | [1]; at 100.0 µM 94% | [2]; at 33.0 µM 74% | [3]; at 33.0 µM 95% | [3]; at 100.0 µM 94% | [4]; at 11.0 µM 90% | [4]; at 33.0 µM 92% | [4]; [17] 98% | [4]; at 50.0 µM 97% | [4]; at 100.0 µM 84% | [5]; at 11.0 µM 70% | [5]; at 33.0 µM 97% | [5]; [17] 98% | [5]; at 50.0 µM 95.5% | [5]; at 100.0 µM 88% | [6]; at 11.0 µM 98% | [6]; at 33.0 µM 95% | [6]; at 100.0 µM 89% | [7]; [17] 95% | [7]; at 50.0 µM 97.8% | [8]; at 33.0 µM 94% | [8]; at 100.0 µM 92% | [9]; [17] 97% | [9]; at 50.0 µM 92.9% | [10]; at 33.0 µM 96% | [10]; [17] 98% | [10]; at 50.0 µM 95.7% | [10]; at 100.0 µM 89% | [11]; at 33.0 µM 97% | [11]; at 100.0 µM 94% | [12]; at 33.0 µM 96% | [12]; at 100.0 µM 91% | [13]; [17] 98% | [13]; at 50.0 µM 96.5% | [14]; at 11.0 µM 80% | [14]; at 33.0 µM 95% | [14]; at 100.0 µM 88%

Nc1nc(-c2ccccc2)c(-c2ccccc2)[se]1
active: [7]; at 50.0 µM 86.2%
inactive: [15]; at 1.2 µM 3% | [15]; at 3.7 µM 3% | [15]; at 11.0 µM 0% | [15]; at 33.0 µM 12% | [15]; at 100.0 µM 28% | [2]; at 1.2 µM -1% | [2]; at 3.7 µM 7% | [2]; at 11.0 µM 9% | [2]; at 33.0 µM 18% | [2]; at 100.0 µM 25% | [3]; at 1.2 µM -3% | [3]; at 3.7 µM 1% | [3]; at 11.0 µM 0% | [3]; at 33.0 µM 2% | [3]; at 100.0 µM 12% | [4]; at 1.2 µM 7% | [4]; at 3.7 µM 4% | [4]; [16] 7% | [4]; at 11.0 µM 5% | [4]; at 33.0 µM 16% | [4]; [17] 10% | [4]; at 50.0 µM 51.1% | [4]; at 100.0 µM 32% | [5]; at 1.2 µM -1% | [5]; at 3.7 µM 1% | [5]; [16] 11% | [5]; at 11.0 µM 0% | [5]; at 33.0 µM 3% | [5]; [17] 10% | [5]; at 50.0 µM 22.9% | [5]; at 100.0 µM 7% | [6]; at 1.2 µM 5% | [6]; at 3.7 µM 3% | [6]; at 11.0 µM 4% | [6]; at 33.0 µM 13% | [6]; at 100.0 µM 28% | [7]; [16] 10% | [7]; [17] 23% | [8]; at 1.2 µM 3% | [8]; at 3.7 µM -1% | [8]; at 11.0 µM 3% | [8]; at 33.0 µM 8% | [8]; at 100.0 µM 15% | [10]; at 1.2 µM -2% | [10]; at 3.7 µM -2% | [10]; [16] 3% | [10]; at 11.0 µM -3% | [10]; at 33.0 µM 3% | [10]; [17] 1% | [10]; at 50.0 µM 41.3% | [10]; at 100.0 µM 5% | [11]; at 1.2 µM -10% | [11]; at 3.7 µM -9% | [11]; at 11.0 µM -14% | [11]; at 33.0 µM -9% | [11]; at 100.0 µM -10% | [12]; at 1.2 µM -18% | [12]; at 3.7 µM 7% | [12]; at 11.0 µM 11% | [12]; at 33.0 µM 6% | [12]; at 100.0 µM 32% | [13]; [16] 6% | [13]; [17] 10% | [13]; at 50.0 µM 62.5%

Source: PubChem BioAssay (NCI)
